Compounds with a hit are over-represented: about 21% of the library has one in this group of screens.
ClpP mod: qHTS Assay for Activators of ClpP. ATP-dependent Clp protease proteolytic subunit (Bacillus subtilis (strain 168)), P80244. purified B. subtilis ClpP, FRET peptide cleavage, 20 min. Potency, µM (doses to about 57.5 µM). 340,000 compounds, 1.9% hits. AID 651965, 2013; active means well fitted falling curve with a large enough effect; inconclusive means small, poorly fitted or top-dose-only effect; inactive means no such curve, though single readings can be large or run the other way; further: the source files actives as falling curves though it sought activators and does not explain the sign; nearly all actives have a fitted effect of over 65% in size
Target sequence (P80244 whole entry, looked up): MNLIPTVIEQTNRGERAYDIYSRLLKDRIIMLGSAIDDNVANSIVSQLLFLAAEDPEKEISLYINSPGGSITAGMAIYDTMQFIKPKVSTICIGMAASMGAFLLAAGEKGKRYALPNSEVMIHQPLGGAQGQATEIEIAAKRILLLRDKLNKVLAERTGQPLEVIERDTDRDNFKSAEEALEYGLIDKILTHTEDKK
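Buffer: 100 mM Tris/HCl pH8, 100 mM KCl, 0.05% low protease BSA, 2.5% glycerol, 0.01% Tween-20. ClpP 10 microg/mL final; 20 min RT; delta FRET normalized to ADEP and DMSO controls.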
IL-1B inflam inh: inflammasome signaling inhibition, IL-1 beta readout. THP-1 LPS/ATP IL-1B secretion, AlphaLISA, 16 h; active compounds read low. 360,000 compounds, 4.7% hits. activity change, % at 57.5 µM. AID 743279; in the data active means activity change below about -50%; inconclusive means mostly about -30% to -49%
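Secreted IL-1B measured by AlphaLISA bead assay after 16 h compound exposure of THP-1 cells; compounds (final up to 57.5 uM) added 1 h before LPS (250 ng/mL) and ATP (1.25 mM) stimulation; lower signal means less secretion.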
DT40 TDP1 CPT: growth inhibition of DT40 Tdp1-/-;hTDP1 cells with camptothecin (screen for TDP1 inhibitors); AID 686979; 420,000 compounds, 12% hits; Potency, µM (doses to about 46.2 µM), usual class: inhibitors; chicken DT40 Tdp1-/-;hTDP1 cells + 20 nM CPT, ATP luminescence, 48 h; further: nearly all actives have a fitted effect of over 55% in size
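Chicken DT40 Tdp1-/- cells complemented with human TDP1, 400 cells/well, exposed to compounds plus 20 nM camptothecin for at least 48 h at 37 C; viability read as ATP content by CellTiter-Glo luminescence.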
DRD3 agonist: D3 dopamine receptor (human) agonism; 410,000 compounds, 0.58% hits; D3R DiscoveRx beta-arrestin cells, luminescence, 90 min; P35462; max activation, %; AID 652048; in the data active means max activation above about 30%
Target sequence (P35462 whole entry, looked up): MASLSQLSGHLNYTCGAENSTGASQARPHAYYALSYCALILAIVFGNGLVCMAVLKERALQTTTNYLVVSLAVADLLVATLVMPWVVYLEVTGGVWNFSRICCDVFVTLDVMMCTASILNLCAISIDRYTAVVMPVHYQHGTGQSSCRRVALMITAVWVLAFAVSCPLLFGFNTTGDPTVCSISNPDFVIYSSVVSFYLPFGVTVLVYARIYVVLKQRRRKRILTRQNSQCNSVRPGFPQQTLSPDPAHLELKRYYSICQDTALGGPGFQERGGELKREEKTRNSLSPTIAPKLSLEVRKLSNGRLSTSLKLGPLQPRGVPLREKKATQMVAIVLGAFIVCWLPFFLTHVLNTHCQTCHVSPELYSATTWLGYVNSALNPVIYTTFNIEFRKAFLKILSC
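Agonist-mode cell screen: cells plated at 1500/well and incubated overnight at 37 °C, then exposed to library compounds for 90 min at 37 °C. Detection reagent was added for 30–60 min at room temperature, and luminescence was read.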
DRD3 antagonist: D3 dopamine receptor (human) antagonism; 360,000 compounds, 2.5% hits; D3R cells, DiscoveRx beta-arrestin luminescence, antagonist mode; active compounds read low; P35462; max response, negative = inhibition, %; in the data active means max response below about -50%; inconclusive means no clear call, values can overlap the other calls
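Cells expressing the human receptor were seeded at 1500 cells/well, incubated overnight at 37 degrees C in 5% CO2, then exposed to library compounds with dopamine controls for 90 minutes at 37 degrees C before luminescent detection.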
DT40 TDP1 no CPT: qHTS for Inhibitors of human tyrosyl-DNA phosphodiesterase 1 (TDP1): qHTS in cells in absence of CPT; DT40 Tdp1-/- hTDP1 cells, no CPT, ATP luminescence, 48 h; Potency, µM (highest dose often 46.2 µM), most hits filed as inhibitors; 420,000 compounds, 15% hits; further: nearly all actives have a fitted effect of over 55% in size
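Growth kinetics read by CellTiter-Glo luminescence after ≥48 hr at 37 °C. Cells: DT40 Tdp1-/- stably carrying human TDP1, 400 per well, compound exposure in the absence of CPT (DMSO vehicle).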
Of the large screens only hits and unclear results are named; the others gave an inactive call. Unless noted, the call rests on the fitted dose curve; in most records, active means well fitted inhibition curve with a large enough effect; inconclusive means small, poorly fitted or top-dose-only effect; inactive means flat fitted curve, though single readings scatter.

COC(=O)c1cccnc1-n1c(=O)c2cccnc2n(Cc2cccc([N+](=O)[O-])c2)c1=O	DT40 TDP1 CPT inconclusive, DT40 TDP1 no CPT 11.6µM
c1ccc(Cn2ncc3c(NCc4ccco4)ncnc32)cc1	DT40 TDP1 CPT inconclusive, DRD3 antagonist inconclusive, DT40 TDP1 no CPT inconclusive
CC(Sc1nc(=O)cc(N)n1CCc1ccccc1)C(=O)Nc1ccc(Cl)cc1 (centres undefined)	DT40 TDP1 CPT inconclusive, DT40 TDP1 no CPT inconclusive (no result: IL-1B inflam inh, DRD3 antagonist)
COc1ccc(CCNC(=O)c2c[nH]c3ccccc3c2=O)cc1OC	DT40 TDP1 CPT inconclusive, DT40 TDP1 no CPT inconclusive
CCS(=O)(=O)Nc1ccc(C2=NN(C(=S)Nc3ccccc3)C(c3ccco3)C2)cc1 (centres undefined)	DT40 TDP1 CPT 16µM, DT40 TDP1 no CPT 16µM
CN(CCc1ccccc1)C(=O)c1cccc(NC(=O)Cc2cccc(NC(=O)C3CCN(C(=O)C4CCCCC4)CC3)c2)c1	DT40 TDP1 CPT inconclusive, DT40 TDP1 no CPT inconclusive
CCc1ccc(S(=O)(=O)Nc2ccc3oc(C)c(C(=O)OCCOC)c3c2)cc1	DT40 TDP1 CPT inconclusive, DT40 TDP1 no CPT inconclusive (no result: IL-1B inflam inh, DRD3 antagonist)
O=C(O)c1ccc(S(=O)(=O)c2ccc3c(c2)C(=O)N(NC(=O)c2ccc(O)cc2)C3=O)cc1	none (no result: ClpP mod)
COc1ccc(/C=N/NC(=O)NC23CC4CC(CC(C4)C2)C3)c(OC)c1	IL-1B inflam inh -69, DT40 TDP1 CPT inconclusive, DRD3 antagonist inconclusive, DT40 TDP1 no CPT 23µM (no result: ClpP mod)
CCc1ccc(C(=O)NNC(=O)c2ccc(OCC(=O)N3CCOCC3)c(OC)c2)cc1	none
NC(Cc1ccccc1)c1csc(Nc2ccc(C(F)(F)F)cn2)n1 (centres undefined)	IL-1B inflam inh -53, DT40 TDP1 CPT 21µM, DT40 TDP1 no CPT 21µM
C#CCOc1c(Cl)cc(/C=N/NC(N)=S)cc1OCC	DT40 TDP1 CPT inconclusive, DT40 TDP1 no CPT 10µM
Cc1ccc2c(C)c(C(=O)NCC3CCOCC3)oc2c1C	IL-1B inflam inh inconclusive, DT40 TDP1 CPT inconclusive, DT40 TDP1 no CPT inconclusive
Cc1ccc(C=Nc2ccccc2C(N)=O)s1	ClpP mod 8.9µM, DT40 TDP1 CPT 4.1µM, DT40 TDP1 no CPT 3.7µM
COCCn1c(N)c(N(Cc2ccccc2)C(=O)C2=COCCO2)c(=O)[nH]c1=O	none
Cc1cccnc1C(NC(=O)C1CCN(CCOc2ccc(F)cc2)CC1)c1ccc(F)cc1 (centres undefined)	IL-1B inflam inh inconclusive, DT40 TDP1 CPT inconclusive, DRD3 antagonist -71.4, DT40 TDP1 no CPT inconclusive
Cc1c(C(=O)NCc2ccc(F)cc2)sc2ncnc(NCC3CCCO3)c12 (centres undefined)	none (no result: ClpP mod, IL-1B inflam inh, DRD3 agonist, DRD3 antagonist)
COc1ccccc1CNc1ncnc2nc[nH]c12	DT40 TDP1 CPT inconclusive, DT40 TDP1 no CPT inconclusive
CCOC(=O)C1CCN(C(=O)c2ccc(OCC(=O)Nc3cccc(C(F)(F)F)c3)c(OC)c2)CC1	IL-1B inflam inh inconclusive, DT40 TDP1 CPT 13µM, DT40 TDP1 no CPT 9.2µM (no result: ClpP mod)
Cc1ccc(NC(=O)CN2C(=O)COc3ccc(S(=O)(=O)NC4CCCC4)cc32)cc1N(C)C	DT40 TDP1 no CPT inconclusive (no result: IL-1B inflam inh, DRD3 antagonist)
CC(C)(C)c1ccc(-n2ncc3c2CCCC3NC(=O)c2cnccn2)cc1 (centres undefined)	IL-1B inflam inh -82, DT40 TDP1 CPT inconclusive, DT40 TDP1 no CPT 9.2µM (no result: ClpP mod)
Clc1ccc(-n2ncc3c(NCCCn4ccnc4)ncnc32)cc1	DT40 TDP1 CPT inconclusive
COc1cc(C=O)c(-c2c(C=O)cc(OC)c3c2OCO3)c2c1OCO2	DT40 TDP1 CPT inconclusive, DT40 TDP1 no CPT 12µM
CCOC(=O)N1CCC(NC(=O)c2oc3c(C)c(C)ccc3c2C)CC1	DT40 TDP1 CPT 21µM, DT40 TDP1 no CPT inconclusive
CC(C)(C)c1ccc(OCCC(=O)OCC(=O)N2c3ccccc3NC(=O)C2(C)C)cc1	DT40 TDP1 CPT inconclusive, DT40 TDP1 no CPT inconclusive
Cc1ccccc1-c1noc(-c2ccccc2C(=O)NCC2CCCO2)n1 (centres undefined)	DT40 TDP1 CPT inconclusive, DT40 TDP1 no CPT 18.4µM
COC(=O)C1=C(C)N(CC2CC2)C(=NCc2cccc(Cl)c2)N[C@H]1c1ccccc1	IL-1B inflam inh -61.7, DT40 TDP1 CPT 16.4µM, DT40 TDP1 no CPT inconclusive
CC(C)[C@@H](COc1ccccc1)N1CCN(Cc2ccccc2)CCC1=O	DT40 TDP1 CPT 11.2µM, DT40 TDP1 no CPT inconclusive
CC(C(=O)Nc1cc([N+](=O)[O-])ccc1Cl)N1CCN(c2ccccc2O)CC1 (centres undefined)	DT40 TDP1 CPT inconclusive, DT40 TDP1 no CPT 13µM
Cc1ccccc1Oc1nc2ccccn2c(=O)c1/C=C(\C#N)c1nc2ccccc2[nH]1	none (no result: IL-1B inflam inh, DRD3 antagonist)
COc1ccccc1S(=O)(=O)Cc1ccc(C(=O)NCc2cccs2)o1	DT40 TDP1 no CPT inconclusive
Cc1ccc(C)c(N2CCN(c3ncccc3[N+](=O)[O-])CC2)c1	IL-1B inflam inh -51 (no result: ClpP mod)
Cc1ccc(Cn2cnc3c(cnn3C(C)(C)C)c2=O)cc1	DT40 TDP1 CPT 26µM, DT40 TDP1 no CPT 13µM
O=C(Cc1ccc(S(=O)(=O)N2CCOCC2)s1)Nc1ccccc1N1CCOCC1	ClpP mod 14µM, DT40 TDP1 CPT inconclusive, DT40 TDP1 no CPT 12µM
Cc1c(Cl)cccc1NC(=O)COCc1cc(-c2ccc3c(c2)OCO3)on1	ClpP mod inconclusive, DT40 TDP1 CPT inconclusive, DT40 TDP1 no CPT inconclusive (no result: IL-1B inflam inh, DRD3 antagonist)
NC(=O)c1nsc(C(=O)N(c2ccccc2)C(C(=O)NCc2ccc(F)cc2)c2ccc(O)cc2)c1N (centres undefined)	DT40 TDP1 CPT 20.6µM, DT40 TDP1 no CPT 18.4µM (no result: ClpP mod)
Cc1ccc(C(NC(=O)C2CCN(Cc3ccc(Oc4ccccc4)cc3)CC2)c2ccccn2)cc1 (centres undefined)	DT40 TDP1 CPT inconclusive, DRD3 antagonist -83, DT40 TDP1 no CPT 23µM (no result: IL-1B inflam inh)
O=C(Oc1ccc(Br)cc1C(=O)/C=C/c1ccccc1F)c1ccco1	IL-1B inflam inh -98.2, DT40 TDP1 CPT 20.6µM, DRD3 antagonist inconclusive, DT40 TDP1 no CPT 16.4µM (no result: ClpP mod)
O=C(c1cc(-c2ccccc2)on1)N(Cc1cccnc1)C(c1ccccn1)c1nc2ccccc2[nH]1 (centres undefined)	DT40 TDP1 CPT inconclusive, DT40 TDP1 no CPT inconclusive
Oc1ccc(CCc2n[nH]c(=S)n2-c2ccc(F)cc2)cc1	none
O=C(N/C(=C/c1cccc([N+](=O)[O-])c1)C(=O)N1CCCCCC1)c1ccco1	DT40 TDP1 CPT inconclusive
Clc1ccc(Cl)c(-c2ccc(/C=N/c3ncn[nH]3)o2)c1	DRD3 agonist 32
Cc1oc2ncnc(N3CCOCC3)c2c1C(=O)N1CCN(c2cccc(C(F)(F)F)c2)CC1	DT40 TDP1 CPT inconclusive (no result: IL-1B inflam inh, DRD3 antagonist)
CN1/C(=C\P(=O)(N(C)C)N(C)C)C(C)(C)c2ccccc21	DT40 TDP1 CPT 5.8µM, DRD3 agonist 31, DT40 TDP1 no CPT 3.7µM
O=c1cc(N=Nc2ccc(Cl)cc2)[nH]c(=O)[nH]1	IL-1B inflam inh -98.9, DT40 TDP1 CPT 0.517µM, DRD3 antagonist inconclusive, DT40 TDP1 no CPT 0.92µM (no result: ClpP mod)
Cc1cccc(Cc2c(C)nc3c(C(=O)N4CCN(Cc5ccc6c(c5)OCO6)CC4)cnn3c2C)c1	ClpP mod 22µM, DT40 TDP1 CPT inconclusive, DRD3 antagonist inconclusive, DT40 TDP1 no CPT inconclusive
